From ChEMBL document CHEMBL3988442, “University of Dundee, Small-Polar-MMV Screening Library” (2021)
About 900 (1.7%) of roughly 53,000 compounds showed an effect of 50% or more. The entries come from a sample that favours strong results as a whole.

What follows are compounds tested on Mycobacterium tuberculosis (assay: Cornell - Phenotypic assay to identify agents that inhibit growth of Mycobacterium tuberculosis). Details: 10 mM as filed; unlikely as a test dose.
Type: functional
Parameters: scale not given: direction of the effect not stated beside the values
`CCOc1ccc(Br)cc1-c1cc(N)[nH]n1.Cl` was tested, and the “Percent Effect” value was -17.72%. `COCC(NC(=O)c1cnc(-c2ccncc2)nc1)c1ccnn1C` (configuration not stated) was tested, and the “Percent Effect” value was 1.357%. For `O=C(c1cc(C2CC2)n[nH]1)N1C[C@H]2CC[C@](O)(c3ccccc3F)[C@H]2C1`, the “Percent Effect” value was 50.52%. `CC1CCN(c2ccnc3ccc(Br)cc23)CC1` was tested, and the “Percent Effect” value was 84.63%. For `CCCc1nc(N[C@H]2COC[C@@H]2N2CCCCC2)c2cnn(C)c2n1`, the “Percent Effect” value was 6.118%. With `CCS(=O)(=O)CCNc1nc(C2CCCC2)nc2c1cnn2C` the “Percent Effect” value was -9.599%. With `Cc1cnn(CC(C)NCc2nc(-c3ccoc3)no2)c1` (configuration not stated) the “Percent Effect” value was -18.82%. `Cc1nc(CNCc2cccc(OC34CCCN(CC3)C4)c2)n[nH]1` (configuration not stated) was tested, and the “Percent Effect” value was 22.09%. `Nc1ccnc(-c2cc(NC3CCNCC3)nc3[nH]ccc23)c1` was tested, and the “Percent Effect” value was 11.63%. `CC(=O)N1CCCC(c2nccnc2Nc2nc(C)cc(C)n2)C1` (configuration not stated) was tested, and the “Percent Effect” value was -9.848%. For `Cc1cc(N2CCC(O)(CN(C)C(=O)CCN)CC2)c2cnccc2n1`, the “Percent Effect” value was 43.24%. With `Cc1ccc([C@]2(O)CC[C@H]3CN(Cc4cc(C)c(O)c(C)c4)C[C@H]32)nc1.O=C(O)CC(O)(CC(=O)O)C(=O)O` the “Percent Effect” value was 50.31%. In the case of `O=C1NCCN1C(CNS(=O)(=O)C1CC1)Cc1cccc(F)c1` (configuration not stated), the “Percent Effect” value is reported as 21.82%. `O=C(NCCCN1CCCCC1)c1ccc(-n2ccc3ccccc32)s1` was tested, and the “Percent Effect” value was 59.15%. For `COCC(C)NC(=O)NCCCc1cc(N)n(-c2ccccc2)n1` (configuration not stated), the “Percent Effect” value was 4.106%. With `CN1C(=O)C2(CC(=O)Nc3[nH]ncc32)c2cc(F)ccc21` (configuration not stated) the “Percent Effect” value was 1.042%. For `COC(=O)c1ccc(NCc2csc(C)n2)cc1Cl`, the “Percent Effect” value was 15.32%. `COc1cc([C@@H]2N[C@H](c3nccs3)Cc3ccsc32)cc(OC)c1OC` was tested, and the “Percent Effect” value was 44.3%. `CCN(CC1CCCO1)C(=O)Nc1ccc(F)cc1OC` (configuration not stated) was tested, and the “Percent Effect” value was 2.654%. `CCN(Cc1cccs1)S(=O)(=O)N(C)C(C)C` was tested, and the “Percent Effect” value was 30.52%. With `CCOCCCn1c(NC(=O)c2scnc2C)nc2ccccc21` the “Percent Effect” value was 74.98%. In the case of `Cc1nc(N(C)C)cc(C2(C)CCNCC2)n1`, the “Percent Effect” value is reported as 3.518%. With `CCCn1ncc(-c2ccnc(NC3CC(C)(C)NC(C)(C)C3)n2)c1C` the “Percent Effect” value was -32.04%. `O=C(C1CCCC1)N1CCCC1c1nnc2n1CCCCC2` (configuration not stated) was tested, and the “Percent Effect” value was -1.073%. In the case of `CN(Cc1cc2cc(F)ccc2[nH]1)C(=O)C1CC(=O)N(C2CCCC2)C1` (configuration not stated), the “Percent Effect” value is reported as 65.9%. In the case of `CN(C)CCn1c2c(ccc1=O)CC(NC(=O)c1ccsc1)CC2.O=C(O)C(F)(F)F` (configuration not stated), the “Percent Effect” value is reported as -27.73%. For `CCc1ncnc(N2CCOCC2C2CC2)c1F` (configuration not stated), the “Percent Effect” value was 0.2478%. For `COc1ccc(CN(C)C(=O)CCC(=O)c2cccs2)c(OC)c1OC`, the “Percent Effect” value was 32.22%. With `CN1CCCN(CC(CC(=O)Nc2ccc(Cl)cc2)C(=O)O)CC1` (configuration not stated) the “Percent Effect” value was 27.51%. In the case of `COc1ccccc1CN(Cc1cccs1)S(=O)(=O)N(C)C(C)C`, the “Percent Effect” value is reported as 41.56%. `Cc1n[nH]c(C)c1CCC(=O)N[C@@H]1CCC[C@@H](Oc2ccccc2)[C@@H]1O` was tested, and the “Percent Effect” value was -14.05%. For `CC(C)CC(=O)Nc1ccccc1Oc1ccsc1C(=O)O`, the “Percent Effect” value was 8.037%. `COCCC(=O)NCc1ccc(-c2ccccc2C(=O)O)cn1` was tested, and the “Percent Effect” value was 57.39%. With `NCc1ccccc1Sc1ccc(O)cc1.O=C(O)/C=C\C(=O)O` the “Percent Effect” value was 11.62%. For `CCc1nccn1C1CCCN(C(=O)c2cn3c(C)cccc3n2)C1` (configuration not stated), the “Percent Effect” value was 3.072%. `Cc1c(Cl)cccc1NC(=O)N1CCN(Cc2ccccn2)CC1` was tested, and the “Percent Effect” value was 28.2%. For `COCC(=O)N1CCCC(c2nc(N)ncc2-c2cccc(F)c2)C1` (configuration not stated), the “Percent Effect” value was 3.898%. With `CN1C(=O)CCc2cc(NS(=O)(=O)Cc3cccc(F)c3)ccc21` the “Percent Effect” value was 1.464%. For `Cc1noc([C@H]2C[C@H]3OCC[C@H]3N(Cc3ccc4c(c3)OCO4)C2)n1.O=C(O)C(F)(F)F`, the “Percent Effect” value was 10.54%. With `COCC(C)NC(=O)CCCn1cnc2ccccc2c1=O` (configuration not stated) the “Percent Effect” value was 7.524%. For `O=S(=O)(Nc1cnc(N2CCOCC2)nc1)c1ccc(Cl)cc1`, the “Percent Effect” value was -17.06%. For `CC(=O)N1CCC(C(=O)NC2CCc3nccn3C2)CC1` (configuration not stated), the “Percent Effect” value was -4.558%. `COc1cc(CNCc2c(C)nn(C)c2N(C)C)ccc1C` was tested, and the “Percent Effect” value was 13.2%. `COC(=O)c1ccc(C(=O)NCc2ccc(Br)cc2)cn1` was tested, and the “Percent Effect” value was 95.13%. For `Cn1nc(Br)c2c(NCCNc3ncccn3)ncnc21`, the “Percent Effect” value was 7.21%. `N#Cc1nccnc1N1CCC(CSc2ccccc2)C1` (configuration not stated) was tested, and the “Percent Effect” value was 53.28%. In the case of `Cc1cc(C(F)(F)F)nc(CNc2cc(C)nc3cc(C)nn23)n1`, the “Percent Effect” value is reported as 13.97%. In the case of `CS(=O)(=O)N1CC(c2ccnc(Nc3ccccn3)n2)C1`, the “Percent Effect” value is reported as 3.174%. For `CC(C)NC(=O)c1nc(COc2ccc3c(c2)OCO3)no1`, the “Percent Effect” value was 22.39%. `O=C(O)C(F)(F)F.O=C(O)C(F)(F)F.O=C(O)C(F)(F)F.c1cc(CNCC2OCCc3cn(CC4CCOCC4)nc32)ccn1` (configuration not stated) was tested, and the “Percent Effect” value was -7.498%. For `CC(C)N1CCCC1c1nc(N(C)C)ncc1I` (configuration not stated), the “Percent Effect” value was 5.368%. With `CCCSc1nc(O)c(CC)c(=O)n1-c1ccccc1` the “Percent Effect” value was 98.89%. `Cc1ccccc1OCC1CCCN(c2cc(N)nc(N)n2)C1` (configuration not stated) was tested, and the “Percent Effect” value was 79.75%. `Cc1cccc(CNC(=O)NCC2CCN(Cc3ncc[nH]3)C2)c1` (configuration not stated) was tested, and the “Percent Effect” value was 26.47%. For `CS(=O)(=O)CCSc1n[nH]c(-c2ccc3c(c2)CCC3)n1`, the “Percent Effect” value was 22.85%. In the case of `CC(C)c1cc(C2CCCN2C(=O)c2cn3ccsc3n2)no1` (configuration not stated), the “Percent Effect” value is reported as 31.59%. For `Cc1csc(CNc2nc3c(s2)c(C)nn3C)n1`, the “Percent Effect” value was 21.44%. For `Cc1cc(C)n2ncc(CN3C[C@@H](O)[C@H](Oc4ccccc4)C3)c2n1`, the “Percent Effect” value was 0.3545%. `O=C(NC1CCCc2c1[nH]c1ccc(F)cc21)c1n[nH]c2c1CCC2` (configuration not stated) was tested, and the “Percent Effect” value was 5.755%. For `Cn1nc(CNC(=O)C2CC2)cc1C1CC1`, the “Percent Effect” value was 29.19%. With `CCN1CCN(S(=O)(=O)c2c[nH]c(C(C)C)n2)c2ccccc21` the “Percent Effect” value was 19.57%. With `Cc1noc(C)c1CNC(=O)C(C)Oc1ccccc1F` (configuration not stated) the “Percent Effect” value was -2.201%. In the case of `Cc1ccc(CNCc2cccc3cn[nH]c23)c(OC2CCOC2)c1` (configuration not stated), the “Percent Effect” value is reported as 31.88%. `CCCn1cc(-c2ccnc(NC3CCCc4ccccc43)n2)c(C)n1` (configuration not stated) was tested, and the “Percent Effect” value was 106.6%. `CC(C)n1ccc(-c2cc(C(=O)N3CCN(C)CC3)c3ccccn23)n1.O=C(O)C(F)(F)F` was tested, and the “Percent Effect” value was -46.58%. For `Cn1cccc1C(=O)N1CC2(CCN(C(=O)c3cccnc3)C2)C1.O=C(O)C(F)(F)F`, the “Percent Effect” value was -3.792%. For `Cc1ccc(C)c(S(=O)(=O)NCCNc2ccc(-n3cccc3)nn2)c1`, the “Percent Effect” value was 29.41%. With `CC(C)c1nnc(CN(C)C(c2ccccc2)c2ccc(F)cc2)o1` (configuration not stated) the “Percent Effect” value was 32.65%. With `Cc1cccnc1CCNCC1(O)CCCN(CC2CCCCC2)C1=O` (configuration not stated) the “Percent Effect” value was -24.48%. With `O=C(O)CC(O)(CC(=O)O)C(=O)O.c1ccc([C@@H]2CN(Cc3cccnc3)C[C@H]2c2cc[nH]n2)cc1` the “Percent Effect” value was 51.47%. For `Cc1nn(C)c(C)c1CN1CCCC1c1nccc(CN(C)C)n1` (configuration not stated), the “Percent Effect” value was -90.49%. For `CC(=O)N1CCN(C(=O)Nc2ccccc2Cl)[C@H]2CS(=O)(=O)C[C@H]21`, the “Percent Effect” value was 4.723%. In the case of `Cc1ccc(CC2CCCN2CC(=O)NCc2cccnc2)cc1` (configuration not stated), the “Percent Effect” value is reported as 13.39%. In the case of `Cc1cccc(CN2CCC3(CCC(C(=O)N(C)C)O3)CC2)n1` (configuration not stated), the “Percent Effect” value is reported as 35.49%. For `Cn1ccnc1CN1CCCN(C(=O)c2ccc3ccccc3c2)CC1`, the “Percent Effect” value was 4.708%. In the case of `CN(CCC(F)(F)F)Cc1nc2ccccc2c(=O)[nH]1`, the “Percent Effect” value is reported as 7.133%. For `COc1cccc(OC)c1CN1CC(=O)N(c2ccc(C)cc2)CC1C` (configuration not stated), the “Percent Effect” value was 67.79%. With `Cc1cc(-n2cncn2)n2ncnc2n1` the “Percent Effect” value was 64.26%. `CN([C@@H]1CC[C@@H](N2CCCC2)[C@@H]1O)S(=O)(=O)c1ccccc1` was tested, and the “Percent Effect” value was 24.86%. `Cc1cc(-c2ccc(=O)n(CCNC(=O)C3CC3)n2)c(C)o1` was tested, and the “Percent Effect” value was 55.53%. For `N#Cc1cc2c(nc1O)CCCCC2`, the “Percent Effect” value was -24.16%. In the case of `O=C(O)C(F)(F)F.c1cnc(N2CCC3(COCc4cnc(-c5cccnc5)nc43)C2)nc1` (configuration not stated), the “Percent Effect” value is reported as -17.47%. For `CNc1[nH]nc(N)c1NC(=O)c1ccccc1`, the “Percent Effect” value was 107.3%. With `CC(C)NC(=O)N1CCN(Cc2ccccn2)CC2(CC(=O)N(C)C2)C1.O=C(O)C(F)(F)F.O=C(O)C(F)(F)F` (configuration not stated) the “Percent Effect” value was -0.1639%. With `CC1CCCN(C(=O)c2cc(-c3ccco3)cs2)C1` (configuration not stated) the “Percent Effect” value was 33.45%. For `CNC(=O)c1cccc(C2CNCCN2C(=O)C2CCNCC2)c1` (configuration not stated), the “Percent Effect” value was 0.2477%. In the case of `Cc1cc(C(=O)N2CC[C@H]3[C@@H]2CCC(=O)N3c2ccccc2)no1`, the “Percent Effect” value is reported as 0.08428%. For `Cc1cc(C)cc(CN2CCN(C(=O)CCc3n[nH]c(C)n3)CC2=O)c1`, the “Percent Effect” value was -36%. In the case of `Cc1cn2c(n1)CCC(NC(=O)CCOc1cccc(F)c1)C2` (configuration not stated), the “Percent Effect” value is reported as 5.433%. In the case of `Cc1nn(CC(C)C)c(N(C)C)c1CNCCCNS(C)(=O)=O`, the “Percent Effect” value is reported as 49.77%. `C=C(C)COc1ccccc1C(=O)NCc1nc(C)cc(=O)[nH]1` was tested, and the “Percent Effect” value was 11.83%. For `CCCc1nc(N2CCN(CC)CC2)c2c(n1)c(C)nn2CC`, the “Percent Effect” value was 19.74%. `CC(C)C1SCC(=O)Nc2c1c(O)nn2C1CCCCC1` (configuration not stated) was tested, and the “Percent Effect” value was 13.37%. For `Cc1cc(NC(=O)N2CCN(c3cccs3)CC2)ccc1C(N)=O`, the “Percent Effect” value was 3.823%. `O=C(NC1CCCN(c2ccccn2)C1)C1(c2ccccc2F)CC1` (configuration not stated) was tested, and the “Percent Effect” value was -27.34%. In the case of `CCc1ccc(CN2CCN(c3ncc(Cl)cn3)CC2)nc1`, the “Percent Effect” value is reported as 55.1%. With `CCOc1cccc(CNc2cccc(C(=O)OC)c2)c1O` the “Percent Effect” value was 2.238%. In the case of `CC(C)NC(=O)Nc1nc2c(s1)CN(C(=O)NCc1cccs1)CC2`, the “Percent Effect” value is reported as 53.32%. For `COCCS(=O)(=O)c1ncc(CN(C)C)n1Cc1ccccc1`, the “Percent Effect” value was 5.309%. With `COC(=O)Cn1ccc(NS(=O)(=O)c2ccc3c(c2)CCC3)n1` the “Percent Effect” value was -1.96%. In the case of `O=C(N1CCCC1)N1C[C@@H](OCc2cccnc2)[C@H]2OCCC[C@H]21.O=C(O)C(F)(F)F`, the “Percent Effect” value is reported as 12.95%. `CC(C)NC(=O)C(NC(=O)N1CCN(c2ccc(Cl)cc2)CC1)C(C)C` (configuration not stated) was tested, and the “Percent Effect” value was 76.86%.
